This passage reports differential viability (reversal) and viability results from PubChem BioAssay.

Active and inactive are the calls of the source.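 Rule for the calls: active = viability loss from added drug above about 55%, and viability with drug at most 40%, in both replicates (limit read from the data, passing the limit was not always enough); inconclusive = both conditions met in only one replicate; inactive = neither replicate meets both conditions.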

A short description of the first test: reversal of MRP1-mediated doxorubicin resistance, pilot screen, H69AR cells, doxorubicin co-treatment (AID 601). The conditions noted are these: H69AR cells + 2 uM doxorubicin, CellTiter-Glo, 72 h; at 10 µM; stronger effect = higher value. A general note: ATP-based viability assays read luminescence as a measure of living cells.
As to `COC(=O)CN(c1ccc2c(c1)OCO2)S(C)(=O)=O`, the differential viability (reversal) was 12.5% (inactive).
The same measure, in the same setting: in the case of `CCS(=O)(=O)c1nc2ccccc2n1CC(=O)N1CCOCC1` it was 3.73% (inactive); in that of `Cc1onc(-c2c(Cl)cccc2Cl)c1C(=O)NCCCN1CCOCC1`, -1.13% (inactive); in that of `Cn1nc(-c2ccc(C(=O)N3CCN(c4ccccc4)CC3)cc2)c2ccccc2c1=O`, 3.5% (inactive).
Same read-out and setting: in the case of `CCCn1c(SCC(=O)NCc2ccco2)nc2c1c(=O)n(C)c(=O)n2C` it was 15.9% (inactive); in that of `CC(=O)N1CCN(S(=O)(=O)c2ccc(S(=O)(=O)NCC(C)C)cc2)CC1`, 2.16% (inactive).
Turning to `COC(=O)c1ccccc1NC(=O)c1noc2c1CC(C(C)(C)C)CC2` (stereo unspecified), the differential viability (reversal) was 14.2% (inactive).
On the same count and under the same terms, the figure for `COC(=O)CN1C(=O)C2(C(C#N)=C(N)Oc3c2c(C)nn3-c2ccccc2)c2ccccc21` (stereo unspecified) is -5.54% (inactive); for `Cc1ccc(OCc2nnc(SCC(=O)Nc3ccc4c(c3)OCO4)n2C)cc1` it is -22.4% (inactive); for `CN(C(=O)c1c(Cl)nc2sccn12)C1CCCCC1` it is 16.4% (inactive).
Same read-out and setting: in the case of `CCCN(CCC)CCCNS(=O)(=O)c1ccc2c(c1)oc(=O)n2C` it was 0.825% (inactive); in that of `CC(C)NC(=O)NC(=O)COc1cccc2c1OC(C)(C)C2`, 16.9% (inactive).
As for `Cc1ccc(S(=O)(=O)N(C)CC(=O)NC2CC(C)(C)NC(C)(C)C2)cc1`, the differential viability (reversal) is 8.25% (inactive).
On the same count and under the same terms, the figure for `CC1Cc2ccccc2N1C(=O)Cc1cccs1` (stereo unspecified) is 16.1% (inactive).
Same read-out and setting: the figure for `COc1ccc(-c2coc3c(CN4CCCCC4)c(O)c(CN4CCCCC4)c(O)c3c2=O)cc1` is -0.025% (inactive); for `CSc1cccc(NC(=O)CN(C)S(=O)(=O)c2ccccc2)c1` it is 15.1% (inactive).
With `O=C(NCCN1CCCC1)C1COc2ccccc2O1` (stereo unspecified), the differential viability (reversal) is 1.77% (inactive).
Still for that read-out and setting: in the case of `COc1ccc(C)cc1NC(=O)CCN1CCCC1` it was 9.77% (inactive).

The test is the same for the next values; noted with them: H69AR cells + 2 uM doxorubicin, CellTiter-Glo, 72 h; measured here: viability with 2 uM doxorubicin; at 10 µM; stronger effect = lower value.
Take `Cc1ccc(C)c(SCC(=O)Nc2nnc(-c3ccccc3)o2)c1`: the viability (commonly a read-out of living cells in per cent, often relative to untreated cells) was found to be 75.6%.
Same read-out and setting: in the case of `Cc1ccccc1CN1CCN(C(=O)c2cccc(F)c2)CC1` it was 96.9%; in that of `Cc1cc(NCCCn2ccnc2)n2c(nc3ccccc32)c1C#N`, 93.3%; in that of `CCOC(=O)C1CCN(C(=O)CN(Cc2ccccc2)S(C)(=O)=O)CC1`, 93.3%.
The same measure, in the same setting: the figure for `COc1ccc(CCNC(=O)c2nc3ncccn3n2)cc1OC` is 94.5%; for `CCOC(=O)N1CCN(C(=O)Nc2ccc(Cl)cc2)CC1` it is 83.4%; for `O=C(CN1C(=O)COc2ccccc21)NCCCN1CCN(Cc2ccccc2)CC1` it is 85%.
On the same count and under the same terms, the figure for `O=C(O)C1CC(=O)N(c2ccc(OCc3c(F)cccc3Cl)cc2)C1` (stereo unspecified) is 101%; for `COC(=O)C1(C(=O)OC)Sc2ccccc2C1=O` it is 90.8%.
Take `CCOc1ccccc1OCCn1nnc2ccccc21`: the viability turned out to be 80.3%.
Same read-out and setting: in the case of `Cc1nn(-c2ccccc2)c(Cl)c1C1C(C#N)=C(N)OC2=C1C(=O)CC(C)(C)C2` (stereo unspecified) it was 84.4%; in that of `COc1ccc(S(=O)(=O)NCc2ccco2)cc1-c1nnc2c3ccccc3c(C)nn12`, 94.2%; in that of `O=S(=O)(c1ccccc1)N1CCSC1c1ccco1` (stereo unspecified), 87.9%.
The same measure, in the same setting: in the case of `CCNc1ccc2c(Cl)cc(=O)oc2c1` it was 74.5%; in that of `COc1ccccc1-c1ccc(Nc2cccc(C(C)=O)c2)nn1`, 55.8%.
Same read-out and setting: the figure for `O=C(NC1CCCCC1)C(c1ccc(Cl)cc1)N(C(=O)c1cnccn1)c1ccc2c(c1)OCO2` (stereo unspecified) is 75.8%; for `COC(=O)CN(c1ccc2c(c1)OCO2)S(C)(=O)=O` it is 97.9%; for `CCS(=O)(=O)c1nc2ccccc2n1CC(=O)N1CCOCC1` it is 87.2%.
In the case of `Cc1onc(-c2c(Cl)cccc2Cl)c1C(=O)NCCCN1CCOCC1`, the viability was determined as 101%.
Still for that read-out and setting: in the case of `Cn1nc(-c2ccc(C(=O)N3CCN(c4ccccc4)CC3)cc2)c2ccccc2c1=O` it was 88.9%.
Consider `CCCn1c(SCC(=O)NCc2ccco2)nc2c1c(=O)n(C)c(=O)n2C`, for which the viability turned out to be 78.5%.
The same measure, in the same setting: in the case of `CC(=O)N1CCN(S(=O)(=O)c2ccc(S(=O)(=O)NCC(C)C)cc2)CC1` it was 86.4%.
On the same count and under the same terms, the figure for `COC(=O)c1ccccc1NC(=O)c1noc2c1CC(C(C)(C)C)CC2` (stereo unspecified) is 92.9%; for `COC(=O)CN1C(=O)C2(C(C#N)=C(N)Oc3c2c(C)nn3-c2ccccc2)c2ccccc21` (stereo unspecified) it is 73.3%.
For the molecule `Cc1ccc(OCc2nnc(SCC(=O)Nc3ccc4c(c3)OCO4)n2C)cc1`, the viability was 99.3%.
On the same count and under the same terms, in the case of `CN(C(=O)c1c(Cl)nc2sccn12)C1CCCCC1` it was 77.5%; in that of `CCCN(CCC)CCCNS(=O)(=O)c1ccc2c(c1)oc(=O)n2C`, 93.8%; in that of `CC(C)NC(=O)NC(=O)COc1cccc2c1OC(C)(C)C2`, 87.9%.
Same read-out and setting: the figure for `Cc1ccc(S(=O)(=O)N(C)CC(=O)NC2CC(C)(C)NC(C)(C)C2)cc1` is 88%.
On the same count and under the same terms, the figure for `CC1Cc2ccccc2N1C(=O)Cc1cccs1` (stereo unspecified) is 92.3%; for `COc1ccc(-c2coc3c(CN4CCCCC4)c(O)c(CN4CCCCC4)c(O)c3c2=O)cc1` it is 1.5%.
`CSc1cccc(NC(=O)CN(C)S(=O)(=O)c2ccccc2)c1`: the viability stood at 80%.
The same measure, in the same setting: the figure for `O=C(NCCN1CCCC1)C1COc2ccccc2O1` (stereo unspecified) is 93.9%; for `COc1ccc(C)cc1NC(=O)CCN1CCCC1` it is 87.7%.

The test is the same for the next values; noted with them: H69AR cells, CellTiter-Glo, 72 h; compound alone cytotoxicity; at 10 µM.
Take `Cc1ccc(C)c(SCC(=O)Nc2nnc(-c3ccccc3)o2)c1`: the viability is 74.9%.
Turning to `Cc1ccccc1CN1CCN(C(=O)c2cccc(F)c2)CC1`, the viability amounted to 101%.
Still for that read-out and setting: in the case of `Cc1cc(NCCCn2ccnc2)n2c(nc3ccccc32)c1C#N` it was 100%.
The same measure, in the same setting: the figure for `CCOC(=O)C1CCN(C(=O)CN(Cc2ccccc2)S(C)(=O)=O)CC1` is 92.1%.
The same measure, in the same setting: the figure for `COc1ccc(CCNC(=O)c2nc3ncccn3n2)cc1OC` is 102%.
Turning to `CCOC(=O)N1CCN(C(=O)Nc2ccc(Cl)cc2)CC1`, the viability was determined as 98.3%.
On the same count and under the same terms, the figure for `O=C(CN1C(=O)COc2ccccc21)NCCCN1CCN(Cc2ccccc2)CC1` is 87.3%.
On the same count and under the same terms, in the case of `O=C(O)C1CC(=O)N(c2ccc(OCc3c(F)cccc3Cl)cc2)C1` (stereo unspecified) it was 105%; in that of `COC(=O)C1(C(=O)OC)Sc2ccccc2C1=O`, 101%; in that of `CCOc1ccccc1OCCn1nnc2ccccc21`, 98.7%.
Still for that read-out and setting: in the case of `Cc1nn(-c2ccccc2)c(Cl)c1C1C(C#N)=C(N)OC2=C1C(=O)CC(C)(C)C2` (stereo unspecified) it was 12.2%; in that of `COc1ccc(S(=O)(=O)NCc2ccco2)cc1-c1nnc2c3ccccc3c(C)nn12`, 83.9%; in that of `O=S(=O)(c1ccccc1)N1CCSC1c1ccco1` (stereo unspecified), 72.2%.
`CCNc1ccc2c(Cl)cc(=O)oc2c1`: the viability came out at 79.8%.
Still for that read-out and setting: the figure for `COc1ccccc1-c1ccc(Nc2cccc(C(C)=O)c2)nn1` is 71.6%; for `O=C(NC1CCCCC1)C(c1ccc(Cl)cc1)N(C(=O)c1cnccn1)c1ccc2c(c1)OCO2` (stereo unspecified) it is 80.2%; for `COC(=O)CN(c1ccc2c(c1)OCO2)S(C)(=O)=O` it is 110%.
Still for that read-out and setting: in the case of `CCS(=O)(=O)c1nc2ccccc2n1CC(=O)N1CCOCC1` it was 91%; in that of `Cc1onc(-c2c(Cl)cccc2Cl)c1C(=O)NCCCN1CCOCC1`, 100%; in that of `Cn1nc(-c2ccc(C(=O)N3CCN(c4ccccc4)CC3)cc2)c2ccccc2c1=O`, 92.4%.
Same read-out and setting: the figure for `CCCn1c(SCC(=O)NCc2ccco2)nc2c1c(=O)n(C)c(=O)n2C` is 94.4%.
`CC(=O)N1CCN(S(=O)(=O)c2ccc(S(=O)(=O)NCC(C)C)cc2)CC1`: the viability amounted to 88.5%.
The same measure, in the same setting: in the case of `COC(=O)c1ccccc1NC(=O)c1noc2c1CC(C(C)(C)C)CC2` (stereo unspecified) it was 107%; in that of `COC(=O)CN1C(=O)C2(C(C#N)=C(N)Oc3c2c(C)nn3-c2ccccc2)c2ccccc21` (stereo unspecified), 67.8%.
With `Cc1ccc(OCc2nnc(SCC(=O)Nc3ccc4c(c3)OCO4)n2C)cc1`, the viability worked out at 76.9%.
On the same count and under the same terms, in the case of `CN(C(=O)c1c(Cl)nc2sccn12)C1CCCCC1` it was 93.9%.
The same measure, in the same setting: the figure for `CCCN(CCC)CCCNS(=O)(=O)c1ccc2c(c1)oc(=O)n2C` is 94.7%; for `CC(C)NC(=O)NC(=O)COc1cccc2c1OC(C)(C)C2` it is 105%.
The same measure, in the same setting: in the case of `Cc1ccc(S(=O)(=O)N(C)CC(=O)NC2CC(C)(C)NC(C)(C)C2)cc1` it was 96.2%; in that of `CC1Cc2ccccc2N1C(=O)Cc1cccs1` (stereo unspecified), 108%.
Turning to `COc1ccc(-c2coc3c(CN4CCCCC4)c(O)c(CN4CCCCC4)c(O)c3c2=O)cc1`, the viability was determined as 1.48%.
Same read-out and setting: the figure for `CSc1cccc(NC(=O)CN(C)S(=O)(=O)c2ccccc2)c1` is 95.1%; for `O=C(NCCN1CCCC1)C1COc2ccccc2O1` (stereo unspecified) it is 95.7%; for `COc1ccc(C)cc1NC(=O)CCN1CCCC1` it is 97.5%.
